Laboratory results from article PMC11062922 (Nature Chemical Biology, 2023).
Like-named read-outs stand apart in the source and are kept apart here.

Experiments:
AAK1 = system: AAK1; parameters: species or system human, MV4-11 + K-562 + COLO205 + SK-N-BE2 + OVCAR-8; conditions: read-out: apparent Kd, n = 1
BMP2K = system: BMP2K; parameters: species or system human, MV4-11 + K-562 + COLO205 + SK-N-BE2 + OVCAR-8; conditions: read-out: apparent Kd, n = 1
Q6ZSR9 = Q6ZSR9 (human, UniProt Q6ZSR9); parameters: species or system MV4-11 + K-562 + COLO205 + SK-N-BE2 + OVCAR-8; conditions: read-out: apparent Kd, n = 1
GSK3A = system: GSK3A; parameters: species or system human, MV4-11 + K-562 + COLO205 + SK-N-BE2 + OVCAR-8; conditions: read-out: apparent Kd, n = 1
GSK3B = system: GSK3B; parameters: species or system human, MV4-11 + K-562 + COLO205 + SK-N-BE2 + OVCAR-8; conditions: read-out: apparent Kd, n = 1
MELK = system: MELK; parameters: species or system human, MV4-11 + K-562 + COLO205 + SK-N-BE2 + OVCAR-8; conditions: read-out: apparent Kd; compound concentrations:100 nM and 1000 nM (sheet 'Samples'); n = 1
PAK4 = system: PAK4; parameters: species or system human, MV4-11 + K-562 + COLO205 + SK-N-BE2 + OVCAR-8; conditions: read-out: apparent Kd, n = 1
PKN1 = system: PKN1; parameters: species or system human, MV4-11 + K-562 + COLO205 + SK-N-BE2 + OVCAR-8; conditions: read-out: apparent Kd, n = 1
PKN3 = system: PKN3; parameters: species or system human, MV4-11 + K-562 + COLO205 + SK-N-BE2 + OVCAR-8; conditions: read-out: apparent Kd; compound concentrations:100 nM and 1000 nM (sheet 'Samples'); n = 1
PRKAG1 = system: PRKAG1; parameters: species or system human, MV4-11 + K-562 + COLO205 + SK-N-BE2 + OVCAR-8; conditions: read-out: apparent Kd, n = 1
RET = system: RET; parameters: species or system human, MV4-11 + K-562 + COLO205 + SK-N-BE2 + OVCAR-8; conditions: read-out: apparent Kd, n = 1
CSNK2A1;CSNK2A3 = system: CSNK2A1;CSNK2A3; parameters: species or system human, MV4-11 + K-562 + COLO205 + SK-N-BE2 + OVCAR-8; conditions: read-out: apparent Kd; compound concentrations: 100 nM and 1000 nM (sheet 'Samples'), CATDS: 1.72589051675766E-2; n = 1
FLT4 = system: FLT4; parameters: species or system human, MV4-11 + K-562 + COLO205 + SK-N-BE2 + OVCAR-8; conditions: read-out: apparent Kd, compound concentrations: 100 nM and 1000 nM (sheet 'Samples'), n = 1
GAK = system: GAK; parameters: species or system human, MV4-11 + K-562 + COLO205 + SK-N-BE2 + OVCAR-8; conditions: read-out: apparent Kd; compound concentrations: 100 nM and 1000 nM (sheet 'Samples'), CATDS: 3.2430470905267197E-2; n = 1
SIK2 = system: SIK2; parameters: species or system human, MV4-11 + K-562 + COLO205 + SK-N-BE2 + OVCAR-8; conditions: read-out: apparent Kd; compound concentrations: 100 nM and 1000 nM (sheet 'Samples'), CATDS: 2.40988460516664E-2; n = 1
CLK1 = system: CLK1; parameters: species or system human, MV4-11 + K-562 + COLO205 + SK-N-BE2 + OVCAR-8; conditions: read-out: apparent Kd; compound concentrations:100 nM and 1000 nM (sheet 'Samples'); n = 1
CLK4 = system: CLK4; parameters: species or system human, MV4-11 + K-562 + COLO205 + SK-N-BE2 + OVCAR-8; conditions: read-out: apparent Kd; compound concentrations:100 nM and 1000 nM (sheet 'Samples'); n = 1
[1] = compound concentrations:100 nM and 1000 nM (sheet 'Samples')

Q6ZSR9, sequence (Q6ZSR9 whole entry, looked up): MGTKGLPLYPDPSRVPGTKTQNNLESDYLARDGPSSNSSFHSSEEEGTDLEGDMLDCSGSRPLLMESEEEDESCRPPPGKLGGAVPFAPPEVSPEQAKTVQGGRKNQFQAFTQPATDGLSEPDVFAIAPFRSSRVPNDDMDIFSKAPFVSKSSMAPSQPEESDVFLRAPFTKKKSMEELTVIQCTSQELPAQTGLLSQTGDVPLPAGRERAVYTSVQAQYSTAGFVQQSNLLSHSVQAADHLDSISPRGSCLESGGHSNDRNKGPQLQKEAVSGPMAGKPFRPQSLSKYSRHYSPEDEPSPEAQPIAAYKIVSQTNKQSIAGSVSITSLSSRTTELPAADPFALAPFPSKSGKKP

Question: With `CS(=O)(=O)Nc1cccc(-c2ccc3c(NC(=O)C4CC4)n[nH]c3c2)c1` [SB-742864] as the molecule, how does the potency estimated from few doses (AAK1; compound concentrations: 100 nM and 1000 nM (sheet 'Samples'), CATDS: 0.116591298752119) read?
Answer: The potency estimated from few doses was 1410 nM.

Question: What about the potency estimated from few doses (BMP2K; compound concentrations: 100 nM and 1000 nM (sheet 'Samples'), CATDS: 0.11349645370011199) of the same molecule?
Answer: The potency estimated from few doses was 1510 nM.

Question: And the potency estimated from few doses (Q6ZSR9; compound concentrations: 100 nM and 1000 nM (sheet 'Samples'), CATDS: 0.100041705724795)?
Answer: Its potency estimated from few doses is 2110 nM.

Question: Which potency estimated from few doses (AAK1; compound concentrations: 100 nM and 1000 nM (sheet 'Samples'), CATDS: 0.194449602003399) does the source give for `FC(F)(F)c1ccc(-c2ncn(CCCN3CCOCC3)c2-c2ccncc2)cc1` [SB-217780] here?
Answer: Its potency estimated from few doses is 1890 nM.

Question: For `CCn1c(-c2nonc2N)nc2c(C#CC(C)(C)O)nc(O[C@@H](CN)c3ccccc3)cc21.O=C(O)C(F)(F)F` [GSK1007102B], which potency estimated from few doses (AAK1; [1]) is on record?
Answer: The potency estimated from few doses was 67.3 nM.

Question: And the potency estimated from few doses (BMP2K; [1])?
Answer: Its potency estimated from few doses is 355 nM.

Question: And the potency estimated from few doses (GSK3A; [1])?
Answer: The potency estimated from few doses was 46.1 nM.

Question: What about the potency estimated from few doses (GSK3B; [1]) of the same molecule?
Answer: Its potency estimated from few doses is 40.5 nM.

Question: What about the potency estimated from few doses (MELK) of the same molecule?
Answer: Its potency estimated from few doses is 1040 nM.

Question: What about the potency estimated from few doses (PAK4; [1]) of the same molecule?
Answer: Its potency estimated from few doses is 39.8 nM.

Question: What about the potency estimated from few doses (PKN1; [1]) of the same molecule?
Answer: Its potency estimated from few doses is 37.6 nM.

Question: And the potency estimated from few doses (PKN3)?
Answer: The potency estimated from few doses was 2.06 nM.

Question: What about the potency estimated from few doses (PRKAG1; [1]) of the same molecule?
Answer: The potency estimated from few doses was 765 nM.

Question: And the potency estimated from few doses (Q6ZSR9; [1])?
Answer: Its potency estimated from few doses is 111 nM.

Question: What about the potency estimated from few doses (RET; [1]) of the same molecule?
Answer: Its potency estimated from few doses is 1250 nM.

Question: `Cc1ccccc1-n1ncc(C(=O)c2ccccc2)c1N` [RO1151248-000] was tested. Which potency estimated from few doses (AAK1; compound concentrations: 100 nM and 1000 nM (sheet 'Samples'), CATDS: 2.38860019962077E-2) did it give?
Answer: The potency estimated from few doses was 914 nM.

Question: What about the potency estimated from few doses (CSNK2A1;CSNK2A3) of the same molecule?
Answer: The potency estimated from few doses was 2250 nM.

Question: And the potency estimated from few doses (FLT4; CATDS: 1.8880298651143101E-2)?
Answer: The potency estimated from few doses was 1670 nM.

Question: What about the potency estimated from few doses (GAK) of the same molecule?
Answer: Its potency estimated from few doses is 506 nM.

Question: And the potency estimated from few doses (GSK3A; compound concentrations: 100 nM and 1000 nM (sheet 'Samples'), CATDS: 2.9908240641474598E-2)?
Answer: Its potency estimated from few doses is 584 nM.

Question: And the potency estimated from few doses (GSK3B; compound concentrations: 100 nM and 1000 nM (sheet 'Samples'), CATDS: 2.52342080828949E-2)?
Answer: The potency estimated from few doses was 813 nM.

Question: And the potency estimated from few doses (PAK4; compound concentrations: 100 nM and 1000 nM (sheet 'Samples'), CATDS: 2.19543905026186E-2)?
Answer: Its potency estimated from few doses is 1110 nM.

Question: What about the potency estimated from few doses (PKN1; compound concentrations: 100 nM and 1000 nM (sheet 'Samples'), CATDS: 1.7045557740064301E-2) of the same molecule?
Answer: The potency estimated from few doses was 2350 nM.

Question: What about the potency estimated from few doses (PRKAG1; compound concentrations: 100 nM and 1000 nM (sheet 'Samples'), CATDS: 2.5293867995276598E-2) of the same molecule?
Answer: The potency estimated from few doses was 809 nM.

Question: And the potency estimated from few doses (Q6ZSR9; compound concentrations: 100 nM and 1000 nM (sheet 'Samples'), CATDS: 2.32948628287949E-2)?
Answer: The potency estimated from few doses was 967 nM.

Question: What about the potency estimated from few doses (RET; compound concentrations: 100 nM and 1000 nM (sheet 'Samples'), CATDS: 2.2142525707208802E-2) of the same molecule?
Answer: The potency estimated from few doses was 1090 nM.

Question: And the potency estimated from few doses (SIK2)?
Answer: The potency estimated from few doses was 897 nM.

Question: `CN(c1ccc(NC(=O)NCCN2CCOCC2)cc1)c1ccnc(Nc2ccc(CS(C)(=O)=O)cc2)n1.Cl` [GW830365A] was tested. Which potency estimated from few doses (AAK1; compound concentrations: 100 nM and 1000 nM (sheet 'Samples'), CATDS: 5.9294254337115E-2) did it give?
Answer: The potency estimated from few doses was 785 nM.

Question: And the potency estimated from few doses (BMP2K; compound concentrations: 100 nM and 1000 nM (sheet 'Samples'), CATDS: 5.1935568412460401E-2)?
Answer: The potency estimated from few doses was 1150 nM.

Question: What about the potency estimated from few doses (FLT4; CATDS: 0.17294643484613401) of the same molecule?
Answer: The potency estimated from few doses was 109 nM.

Question: And the potency estimated from few doses (Q6ZSR9; compound concentrations: 100 nM and 1000 nM (sheet 'Samples'), CATDS: 5.6296915490776901E-2)?
Answer: The potency estimated from few doses was 904 nM.

Question: What about the potency estimated from few doses (RET; compound concentrations: 100 nM and 1000 nM (sheet 'Samples'), CATDS: 9.0906950139660506E-2) of the same molecule?
Answer: The potency estimated from few doses was 308 nM.

Question: For `CS(=O)(=O)Nc1ccc(-c2ccnc3[nH]ccc23)cc1` [GSK993273A], which potency estimated from few doses (AAK1; [1]) is on record?
Answer: Its potency estimated from few doses is 1890 nM.

Question: And the potency estimated from few doses (BMP2K; [1])?
Answer: Its potency estimated from few doses is 2000 nM.

Question: What about the potency estimated from few doses (CLK1) of the same molecule?
Answer: The potency estimated from few doses was 1110 nM.

Question: And the potency estimated from few doses (CLK4)?
Answer: Its potency estimated from few doses is 1440 nM.

Question: And the potency estimated from few doses (Q6ZSR9; [1])?
Answer: The potency estimated from few doses was 2010 nM.

Question: Which results are given for `CC(C)Nc1cc(-c2ccc3c(N)n[nH]c3c2)nc(N)n1` [GSK2221681A]?
Answer: potency estimated from few doses (AAK1; [1]): 149 nM; potency estimated from few doses (BMP2K; [1]): 947 nM; potency estimated from few doses (CLK4): 1550 nM; potency estimated from few doses (MELK): 1130 nM; potency estimated from few doses (Q6ZSR9; [1]): 220 nM
